# An excerpt weighted towards active compounds, which were near 5.7% of everything screened.
# A549 viability = A549 cytotoxicity, counter-screen for Nrf2 inhibitors; A549 ARE-Fluc cells, CellTiter-Fluor viability, 18-24 h; Potency, µM (doses to about 46 µM), for the others: at the top dose activity change, negative = cytotoxicity, most hits filed as inhibitors; hit rate 0.16% among 390,000; AID 504648; further: potency means the concentration at half of the fitted maximal effect
#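 A549 ARE-Fluc cells in 5% FBS OPTI-MEM, 5000 cells/well, rested 2 h then exposed to compounds in concentration-response for 18-24 h at 37 °C. Viability by CellTiter-Fluor fluorescence (Ex 405/Em 525) after 30 min; luciferase luminescence (BugLite, 15 min, RT) read afterwards.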
# PI4K2A inh = PI4K2A (human) kinase inhibition. Q9BTU6. purified PI4K2A, ADP-Glo luminescence, 1 h; active compounds read low. activity change, negative = inhibition, % at 76.9 µM. AID 1346378. hit rate 0.13% among 420,000; in the data active means activity change below about -50%; inconclusive means mostly about -30% to -49%;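 further: -100% = wells without enzyme as full effect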
# Target sequence (Q9BTU6 whole entry, looked up): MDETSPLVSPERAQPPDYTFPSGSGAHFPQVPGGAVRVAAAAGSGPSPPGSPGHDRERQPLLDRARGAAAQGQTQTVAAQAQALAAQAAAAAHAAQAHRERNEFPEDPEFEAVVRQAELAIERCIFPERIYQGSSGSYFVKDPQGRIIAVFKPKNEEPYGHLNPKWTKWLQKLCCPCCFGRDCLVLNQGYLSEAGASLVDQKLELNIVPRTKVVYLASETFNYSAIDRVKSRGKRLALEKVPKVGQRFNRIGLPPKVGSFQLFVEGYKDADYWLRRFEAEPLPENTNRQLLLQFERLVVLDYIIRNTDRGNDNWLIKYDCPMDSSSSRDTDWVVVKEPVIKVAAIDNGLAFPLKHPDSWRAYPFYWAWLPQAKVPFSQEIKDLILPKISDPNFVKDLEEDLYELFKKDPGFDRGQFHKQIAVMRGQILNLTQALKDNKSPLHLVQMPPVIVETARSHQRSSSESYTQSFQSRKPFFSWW
#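 PI4K2A activity was measured by ADP-Glo luminescence: enzyme (4 ug/mL stock) and phosphatidylinositol (1.2 mM stock) in Tris pH 7.5/MgCl2/EGTA/Triton X-100 buffer were reacted with ATP (300 microM stock) for one hour at ambient temperature.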
# KB-V1 MDR tox = KB-V1 MDR subline cytotoxicity; Potency, µM (titrated, usually from 46.1 µM), actives largely listed as cytotoxic; hit rate 3.4% among 400,000; KB-V1 MDR cells viability, CellTiter-Glo, 72 h; AID 1347076; further: potency means the concentration at half of the fitted maximal effect; nearly all actives have a fitted effect of over 60% in size
#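 Compound-treated KB-V1 multidrug-resistant cells, 72 h, 37 degrees C; viability by CellTiter-Glo. Fitted qHTS curves give the values.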
# Nrf2 block = blocks Nrf2 signaling | A549 ARE-Fluc reporter, luciferase luminescence, 18-24 h | AID 504444 | Potency, µM (series often up to 46 µM), without a hit: top-dose activity change, negative = inhibition, actives largely listed as inhibitors | hit rate 2.1% among 360,000; further: potency means the concentration at half of the fitted maximal effect; nearly all actives have a fitted effect of over 60% in size
#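 Nrf2 function is reported as luminescence of an ARE-controlled luciferase in A549 cells. Compounds were tested at several concentrations, and a CellTiter-Fluor read on the same wells flagged cytotoxicity.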
# Giardia kill = Giardia lamblia killing; Giardia lamblia trophozoite viability; activity change, % at 7.66 µM, hits read low; hit rate 0.15% among 340,000; AID 540267; in the data active means activity change below about -80%; inconclusive means between about -30% and that limit;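 further: parasites exposed to compound for two days anaerobically before the ATP read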
#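 Trophozoite viability was measured as ATP-dependent luminescence, read 15-30 min after reagent addition. Before that, parasites at 100 cells/well were exposed to compounds for 48 h, anaerobically, at 37 deg C.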
# KB-3-1 cytotox = KB-3-1 parental cell cytotoxicity; KB-3-1 viability, CellTiter-Glo ATP luminescence, 72 h; Potency, µM (titrated, usually from 46.1 µM), usual class: cytotoxic; hit rate 1.4% among 400,000; AID 1347075; further: potency means the concentration at half of the fitted maximal effect; nearly all actives have a fitted effect of over 60% in size
#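 Here the drug-naive KB-3-1 line serves as comparator for MDR sub-line selectivity; cells received compound titrations, 72 h at 37 °C, then CellTiter-Glo readout.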
# * hit, by the source's call; i = inactive; ? = inconclusive; . = no result given; ! = repeats disagree. Unless noted, the call rests on the fitted dose curve; in most records, active means well fitted curve in the direction sought with a large enough effect; inconclusive means small, poorly fitted or top-dose-only effect, or another doubt; inactive means no such curve, though single readings can be large; an effect the other way counts as inactive or inconclusive. Unless noted, on the % scale 0 is the no-effect control and ±100 the full control effect.
SMILES,A549 viability,PI4K2A inh,KB-V1 MDR tox,Nrf2 block,Giardia kill,KB-3-1 cytotox
Cc1ccccc1-c1nc2c3c(-c4ccccc4)c(-c4ccccc4)oc3ncn2n1,-3%,5,.,3%,.,.
CCCCN1CC(COCc2ccccc2)Oc2cccc(OCCN3C(=O)[C@@H]4[C@H](C3=O)C3C=C[C@H]4C3)c2S1(=O)=O (some centres undefined),-12%,-2,15µM*,?,-8,?
CCOC(=O)C1=C(CN2CCN(c3ccccc3F)CC2)NC(=O)NC1c1ccc(Cl)cc1 (centres undefined),-22%,-1,i,21µM*,.,i
COc1c(C)cc(Br)cc1C(=O)Nc1ccccc1N1CCN(C(=O)c2ccccc2)CC1,-9%,4,23µM*,?,-21,?
COc1ccc(NS(=O)(=O)c2cc(NC(=O)/C=C/c3cccs3)ccc2N2CCOCC2)cc1,-16%,-4,?,?,-15,i
Cc1ccc(NC(=O)c2oc3ccc(S(=O)(=O)N4CCCCCC4)cc3c2C)c(C)c1,15%,-3,i,.,.,i
C=CCNC(=O)c1ccc(Cn2cc(C(F)(F)F)ccc2=O)cc1,-4%,8,i,0%,-3,i
CCOP(=O)(OCC)C(Cc1ccc(OC)c(OC)c1)N=C(c1ccccc1)c1ccccc1 (centres undefined),.,-2,15µM*,.,.,i
O=C(NC(=S)N1CCN(c2ccc([N+](=O)[O-])cc2)CC1)c1ccccc1F,-23%,5,21µM*,?,-2,i
CN(C)S(=O)(=O)c1ccc(Cl)c(NC(=O)CSc2nc3c(cc2C#N)C(=O)CC(C)(C)C3)c1,-16%,5,i,?,8,i
Nn1c(SCC(=O)Nc2ccc(C(=O)O)cc2)nnc1-c1ccco1,.,4,.,.,.,.
Nc1nc(Nc2ccccc2)sc1C(=O)c1ccccc1,-18%,3,?,9%,-1,?
O=S1(=O)N[C@H](Cc2ccccc2)COc2cc(N3CCCC3)ccc21,.,1,.,.,.,.
Cc1cnc(NS(=O)(=O)c2ccc(N)cc2)nc1,.,-1,.,.,.,.
Fc1ccc(-n2nnnc2-c2cnc(-c3cccs3)nc2C(F)(F)F)cc1,?,-2,23µM*,15µM*,-1,?
Cc1cc(C)cc(NC(=O)C[n+]2ccccc2)c1,-5%,-6,i,2%,2,i
CC(=O)c1cc(-c2ccccc2)c(=O)n2c1CCC2,.,-1,.,.,.,.
CCOC(=O)N1CCN(C(=O)CCCn2c(=S)[nH]c3ccc(Br)cc3c2=O)CC1,-11%,6,12µM*,?,7,i
CC(=O)c1cccc(-c2ccnc3c2CC(C(=O)NCC2CCOCC2)O3)c1 (centres undefined),.,-4,i,.,.,4.6µM*
CO/N=C(/C(=O)N[C@@H]1C(=O)N2C(C(=O)[O-])=C(C[n+]3ccn4ncccc43)CS[C@H]12)c1nsc(N)n1,.,0,.,.,.,.
O=C(c1ccc(COc2ccccc2Br)o1)N1N=C(C(F)F)CC1(O)C(F)F (centres undefined),-2%,-5,23µM*,?,-14,i
O=C(C#Cc1ccccc1)Nc1cccc(F)c1,-4%,0,?,15%,-9,23µM*
COc1ccc(-n2cnnc2SCc2cnc(-c3ccccc3)s2)cc1,-1%,-4,16µM*,11%,8,i
O=C(COC(=O)c1cc(S(=O)(=O)N2CCCC2)ccc1O)Nc1ccc(SC(F)F)cc1,-13%,1,?,-30%,?,i

# Assay outcomes: PubChem BioAssay, National Center for Advancing Translational Sciences (NCATS)
